We go through 14 compounds from PubChem BioAssay (Tox21).

Test [1] can be described thus: A CellTox Green Cytotoxicity Assay to monitor cytotoxicity in HEK293 cells - 40 hour (AID 1224871). Also: nearly all actives have a fitted effect of over 45% in size. The procedure, abridged: (§1)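 Cells (HEK293, 600/well) and dye reagent are dispensed together. After 5 h at 37 C, 23 nL compound is pinned in. Plates stay at 37 C for 40 h with fluorescence read at 0h, 8h, 16h, 24h, 32h and 40h.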
The nature of test [2]: qHTS RealTime-Glo MT Cell Viability Assay in HEK293 cells - 16 hour (AID 1224872). Also: top concentration of the series differs between compounds; nearly all actives have a fitted effect of over 50% in size. The procedure, abridged: (§2)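 HEK293 cells seeded with NanoLuc/prosubstrate reagent, rested 5 h at 37 C, then dosed and kept at 37 C up to 40 h. Nonlytic real-time luminescence from viable cells read at 0, 8, 16, 24, 32 and 40 h.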
A short description of test [3]: qHTS RealTime-Glo MT Cell Viability Assay in HepG2 cells - 8 hour (AID 1224873). Also: nearly all actives have a fitted effect of over 55% in size. The procedure, abridged:
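HepG2 cells mixed with RealTime-Glo MT reagents (NanoLuc plus cell-permeant prosubstrate) were seeded at 600 cells/well, incubated 5 h at 37 C/5% CO2, then pinned with compounds in DMSO; nonlytic luminescence tracked viability during 40 h treatment.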

The nature of test [4]: qHTS RealTime-Glo MT Cell Viability Assay in HEK293 cells - 40 hour (AID 1224874). Also: nearly all actives have a fitted effect of over 50% in size. Conditions: RealTime-Glo luminescence; max response: active compounds read low. The method in brief:
(§3)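 Real-time viability in HEK293: signal arises when living cells convert a prosubstrate for NanoLuc in the medium, so luminescence tracks viable cell number. Compound (23 nL, DMSO) added 5 h post-seeding; kinetic reads at 0–40 h, 37 C.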

Test [5] is described as follows: A CellTox Green Cytotoxicity Assay to monitor cytotoxicity in HEK293 cells - 24 hour (AID 1224875). Also: series mostly up to about 77 µM; nearly all actives have a fitted effect of over 45% in size. The method in brief:
as §1

The nature of test [6]: A CellTox Green Cytotoxicity Assay to monitor cytotoxicity in HepG2 cells - 16 hour (AID 1224876). Also: nearly all actives have a fitted effect of over 45% in size. The method in brief: (§4)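 Cells and non-lytic dye reagent are dispensed together (600 HepG2 cells/well) and incubated 5 h before DMSO compound transfer. Kinetic fluorescence is then recorded in the same wells during 40 h at 37 C.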
The nature of test [7]: qHTS RealTime-Glo MT Cell Viability Assay in HepG2 cells - 32 hour (AID 1224877). Also: nearly all actives have a fitted effect of over 55% in size. The method in brief: (§5)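 HepG2 cells (600/well) were dispensed with RealTime-Glo reagents, incubated 5 h at 37 °C, then treated with compounds in DMSO for up to 40 h. Nonlytic NanoLuc luminescence reflecting viable cells was read at each stated time point.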
Test [8] in a line: A CellTox Green Cytotoxicity Assay to monitor cytotoxicity in HepG2 cells - 24 hour (AID 1224878). Also: nearly all actives have a fitted effect of over 45% in size. The method in brief: as §4
Test [9] can be described thus: A CellTox Green Cytotoxicity Assay to monitor cytotoxicity in HepG2 cells - 40 hour (AID 1224879). Also: nearly all actives have a fitted effect of over 40% in size. The procedure, abridged: as §4
A short description of test [10]: qHTS RealTime-Glo MT Cell Viability Assay in HEK293 cells - 0 hour (AID 1224880). The procedure, abridged: as §3
Test [11] in a line: A CellTox Green Cytotoxicity Assay to monitor cytotoxicity in HEK293 cells - 32 hour (AID 1224881). Also: nearly all actives have a fitted effect of over 40% in size. The procedure, abridged:
as §1

Test [12] is described as follows: A CellTox Green Cytotoxicity Assay to monitor cytotoxicity in HepG2 cells - 0 hour (AID 1224882). Also: nearly all actives have a fitted effect of over 35% in size. The method in brief: as §4
A short description of test [13]: A CellTox Green Cytotoxicity Assay to monitor cytotoxicity in HepG2 cells - 32 hour (AID 1224883). Also: nearly all actives have a fitted effect of over 50% in size. The method in brief:
as §4

Test [14] in a line: A CellTox Green Cytotoxicity Assay to monitor cytotoxicity in HEK293 cells - 8 hour (AID 1224884). Also: nearly all actives have a fitted effect of over 35% in size. The procedure, abridged: as §1
Test [15] in a line: qHTS RealTime-Glo MT Cell Viability Assay in HepG2 cells - 16 hour (AID 1224885). Also: nearly all actives have a fitted effect of over 50% in size. The method in brief:
as §5

The nature of test [16]: qHTS RealTime-Glo MT Cell Viability Assay in HEK293 cells - 24 hour (AID 1224886). Also: nearly all actives have a fitted effect of over 50% in size. Also: potency is read from the fitted curve at half-maximal effect. The method in brief: as §2
The nature of test [17]: qHTS RealTime-Glo MT Cell Viability Assay in HEK293 cells - 8 hour (AID 1224887). The method in brief: as §3
Test [18] in a line: A CellTox Green Cytotoxicity Assay to monitor cytotoxicity in HEK293 cells - 16 hour (AID 1224888). Also: nearly all actives have a fitted effect of over 35% in size. The procedure, abridged: as §1
A short description of test [19]: qHTS RealTime-Glo MT Cell Viability Assay in HepG2 cells - 0 hour (AID 1224889). Also: nearly all actives have a fitted effect of over 50% in size. The method in brief: as §5
The nature of test [20]: A CellTox Green Cytotoxicity Assay to monitor cytotoxicity in HepG2 cells - 8 hour (AID 1224890). Also: nearly all actives have a fitted effect of over 45% in size. The procedure, abridged: as §4

Unmarked numbers belong to inactive results. Records with an inconclusive call do not appear. The source made the active and inactive calls. Calls follow the shape of the dose curve; as a rule, active = well fitted curve in the direction sought with a large enough effect in the repeat runs; inconclusive = weak or mixed curves; inactive = no such curve, though single readings can be large; an effect the other way counts as inactive or inconclusive.
% is scaled to controls: 0 for no effect and ±100 for the full control effect.

With `CC(=O)Nc1ccccc1O`, the Potency entry in test [1], in [2], in test [5], in test [6], in test [7] and in [8] was “inactive” in each case. Further, the Potency entry in [9], in test [10], in test [11], in test [12], in test [13] and in test [14] was “inactive” each time. For the same compound, the Potency entry in test [16], in test [17], in test [18], in test [19] and in test [20] was “inactive” in each case. For the same compound, the outcome in test [3] and in [15] was inactive. Moreover, in test [4], the max response was 2.65%.

With `CCC(=O)O[C@@H]1C[C@H]2CC[C@]1(C)C2(C)C`, the Potency entry in [1], in [2], in [5], in test [6], in test [7] and in [8] was “inactive” in each case. Also, the Potency entry in test [9], in test [10], in test [11], in [12], in test [13] and in [14] was “inactive” each time. Further, the Potency result in test [16], in test [17], in test [19] and in [20] was “inactive” throughout. In addition, the call in [3] and in test [15] was inactive. Moreover, the max response in test [4] is -11.1%.

Take `O=Cc1ccc([N+](=O)[O-])cc1`: the Potency result in [1], in test [2], in test [5], in test [6], in test [7] and in [8] was “inactive” throughout. Also, the Potency entry in test [9], in test [10], in [11], in test [12], in test [13] and in [14] was “inactive” in each case. For the same compound, the Potency result in test [16], in test [17], in test [18] and in test [20] was “inactive” each time. The compound was classed as inactive in [3] and in test [15]. The max response in test [4] was 7.58%.

On to `CC(C)C/C=C(\C=O)c1ccccc1`, for which the Potency result in test [1], in test [2], in test [5], in [6], in test [7] and in test [8] was “inactive” throughout. For the same compound, the Potency result in test [9], in test [10], in test [11], in test [12], in test [13] and in [14] was “inactive” throughout. The Potency result in test [16], in test [17], in test [18] and in test [20] was “inactive” each time. Further, the call in test [3] and in test [15] was inactive. For the same compound, the max response in test [4] is 10%.

On to `O=C(O)c1ccccc1[N+](=O)[O-]`, for which the Potency result in [1], in test [2], in test [5], in test [6], in test [7] and in test [8] was “inactive” in each case. For the same compound, the Potency entry in test [9], in test [10], in test [11], in test [12], in test [13] and in [14] was “inactive” throughout. Besides, the Potency entry in test [16], in test [17], in [19] and in test [20] was “inactive” each time. Besides, the result in test [3] and in test [15] was inactive. In addition, the max response in test [4] was 24.4%.

Take `CC(C)CCCCCOC(=O)CS`: the Potency result in [1], in test [2], in test [5], in test [6], in [7] and in [8] was “inactive” each time. For the same compound, the Potency entry in test [9], in [10], in test [11], in test [12], in [13] and in test [14] was “inactive” throughout. Besides, the Potency entry in test [16], in [17], in test [18] and in [20] was “inactive” throughout. Moreover, the outcome in test [3] and in test [15] was inactive. The max response in test [4] is 4.02%.

Turning to `OCC(O)c1ccccc1` (stereo not given), the Potency entry in test [1], in [2], in test [5], in test [6], in test [7] and in [8] was “inactive” throughout. Moreover, the Potency result in test [9], in [10], in test [11], in [12], in [13] and in [14] was “inactive” in each case. In addition, the Potency entry in [16], in [17], in [18], in [19] and in test [20] was “inactive” in each case. Further, the call in [3] and in test [15] was inactive. For the same compound, in test [4], the max response was -20.6%.

`CCOc1ccccc1O`: the Potency result in [1], in test [2], in test [5], in test [6], in test [7] and in test [8] was “inactive” throughout. Further, the Potency entry in test [9], in test [10], in test [11], in [12], in test [13] and in test [14] was “inactive” each time. In addition, the Potency result in test [17], in test [18] and in test [20] was “inactive” in each case. Further, the compound was classed as inactive in test [3] and in [15]. Besides, the max response in [4] was -54.1%. Besides, in [16], the Potency was 19.5 µM (active).

For the compound `C=C[Si](OCC)(OCC)OCC`, the Potency entry in [1], in test [2], in test [5], in [6], in test [7] and in test [8] was “inactive” each time. The Potency entry in [9], in test [10], in test [11], in [12], in test [13] and in test [14] was “inactive” throughout. In addition, the Potency result in [16], in [17], in [19] and in test [20] was “inactive” in each case. Besides, the compound was classed as inactive in test [3] and in test [15]. Besides, the max response in test [4] is 11.4%.

As to `CCCCOC(=O)CC#N`, the Potency result in [1], in test [2], in [5], in test [6], in test [7] and in test [8] was “inactive” throughout. Further, the Potency result in [9], in test [10], in [11], in test [12], in test [13] and in test [14] was “inactive” throughout. The Potency result in [16], in test [17], in test [18], in test [19] and in [20] was “inactive” each time. Besides, the compound was called inactive in test [3] and in test [15]. In test [4], the max response was 7.32%.

As for `CC(COc1ccccc1)NC(C)C(O)c1ccc(O)cc1` (stereo not given), the Potency entry in test [1], in [2], in [5], in test [6], in test [7] and in [8] was “inactive” throughout. Further, the Potency entry in [9], in [10], in test [11], in test [12], in test [13] and in test [14] was “inactive” each time. Besides, the Potency result in test [16], in test [17], in test [18] and in test [20] was “inactive” each time. In addition, the compound was classed as inactive in test [3] and in test [15]. Moreover, the max response in test [4] is -6.13%.

On to `CC(O)CN` (stereo not given), for which the Potency result in test [1], in test [2], in test [5], in [6], in test [7] and in test [8] was “inactive” in each case. Also, the Potency result in [9], in test [10], in test [11], in [12], in test [13] and in [14] was “inactive” in each case. The Potency result in test [16], in test [17], in test [18], in test [19] and in test [20] was “inactive” throughout. For the same compound, the result in test [3] and in test [15] was inactive. Also, the max response in [4] was 1.55%.

For `NC(=O)c1ccccc1`, the Potency result in test [1], in test [2], in test [5], in [6], in test [7] and in test [8] was “inactive” in each case. Also, the Potency entry in test [9], in test [10], in test [11], in test [12], in [13] and in test [14] was “inactive” in each case. Also, the Potency entry in [16], in test [17], in [18] and in test [20] was “inactive” in each case. The compound was classed as inactive in test [3] and in test [15]. Also, the max response in test [4] was 1.7%.

Consider `CCCCCCCCS`, for which the Potency result in [1], in [2], in [5], in [6], in [7] and in test [8] was “inactive” in each case. Also, the Potency entry in test [9], in [10], in test [11], in [12], in [13] and in [14] was “inactive” in each case. Moreover, the Potency result in [16], in test [17], in test [19] and in test [20] was “inactive” throughout. Also, the outcome in test [3] and in test [15] was inactive. The max response in test [4] was 7.45%.
